Bioassay records as filed in PubChem.
PGC1a acetyl inh = inhibitors of PGC1a acetylation signal, primary screen, cell-based, U2OS, AlphaScreen, inhibitor mode; AlphaScreen anti-acetyl-lysine; with virally co-expressed GCN5 acetyltransferase; 0.17% of 350,000 active; inhibition, % at 15.6 µM;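 active means every replicate shows inhibition of at least 40%; inconclusive means mean inhibition at least 40% but some replicate below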;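 further: 0% = neutral control wells and 100% = positive control wells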
PvdQ acylase = P. aeruginosa PvdQ acylase inhibitors, primary screen, biochemical, fluorescence, plate reader and imaging, single point; PvdQ acylase [Pseudomonas aeruginosa LESB58]; purified PvdQ acylase; inhibition, % at 10 µM; 0.063% of 340,000 active; AID 488965, 2010; in the data active means inhibition above about 30%, passing the limit was not always enough; inconclusive means no clear call, values can overlap the other calls;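 further: 0% = vehicle neutral wells and 100% = reference inhibitor wells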
DENV2 CPE rescue = inhibitors of DENV2 cytopathic effect, primary screen, cell-based, plate reader, single concentration; DENV2-infected cells, cytopathic effect rescue; 1.7% of 350,000 active; CPE inhibition, % at 9.99 µM; in the data active means CPE inhibition above about 20%, passing the limit was not always enough; inconclusive means no clear call, values can overlap the other calls; tested in BHK-21 cells;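 further: 0% = median of neutral control wells and 100% = median of positive control wells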
miR-122 sensor = miR-122 Renilla sensor signal increase in Huh7, primary screen, miR-122 inhibitor project, cell-based, single point, plate reader | Huh7 miR-122 Renilla luciferase sensor, 48 h; neutral wells = 0, positive control = 100 | activation (reporter increase), % at 12.5 µM | 0.3% of 340,000 active;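 active means mean replicate activation score at least 90 and every replicate individually at or above 90; inconclusive means only one of the two criteria met; inactive means neither criterion met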;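 further: higher luciferase means less miR-122 activity so hits act as miR-122 inhibitors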
Statin myotox sup = suppressors of statin myotoxicity in C2C12 myotubes, primary screen, cell-based, single point, plate reader | C2C12 myotubes + simvastatin, ATP luminescence, 48 h; scaled: DMSO 0, geranylgeraniol control 100 | rescue of ATP level, % at 7.49 µM | 0.78% of 330,000 active;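 active means mean ATP rescue above about 67%, or every replicate alone reaching that limit, limit read from the data, passing the limit was not always enough; inconclusive means no clear call, values can overlap the other calls; inactive means mean under the limit and some replicate under it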;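 further: myotubes were challenged with 10 µM simvastatin during compound exposure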
* hit, by the source's call; ? = inconclusive; nt = not tested or not shown; [ ] = another dose, or the depositor's remark. Shown are actives, neighbours in structure and some others; about 2.2% of the full set was active somewhere.

SMILES | PGC1a acetyl inh | PvdQ acylase | DENV2 CPE rescue | miR-122 sensor | Statin myotox sup
COc1ccc(-c2cc(C(=O)N/N=C/c3cc(OC)c(OC)cc3OC)c3ccccc3n2)cc1 | 45* | nt | 0 | 3 | nt
C[C@@H]1CN([C@@H](C)CO)C(=O)c2c(c3ccccc3n2C)-c2ccccc2CO[C@H]1CN(C)Cc1cccc(C(=O)Nc2ccccc2N)c1 | -7 | nt | -4 | nt | nt
Cc1cc(C)n(CC(O)CN(c2ccccc2)S(=O)(=O)c2ccccc2)n1 (centres undefined) | 6 | -4 | nt | 5 | 10
CN1CCN(C(=O)[C@H]2[C@H](CO)[C@H]3Cn4c(cccc4=O)[C@H]3N2Cc2ccccc2F)CC1 | nt | nt | 2 | nt | 2
COc1ccc(S(=O)(=O)Nc2cc(Cl)ccc2OC)cc1 | -20 | -13 | nt | 138* | -49
O=C(O)C[C@@H]1C[C@H]2c3cc(NS(=O)(=O)c4ccccc4)ccc3O[C@H]2[C@H](CO)O1 | -5 | nt | 7 | 6[16.7 µM] | -3
COc1ccc(S(=O)(=O)Nc2ccc3c(c2)C(=O)N([C@@H](C)CO)C[C@@H](C)[C@@H](CN(C)S(=O)(=O)c2ccc(F)cc2)OCCCC[C@@H](C)O3)cc1 | 1 | nt | 2 | -6[16.7 µM] | 133*
C[C@@H]1CN([C@H](C)CO)C(=O)c2c(c3ccccc3n2C)-c2ccccc2CO[C@H]1CN(C)S(=O)(=O)c1ccsc1 | -23 | nt | -1 | nt | 15
COc1cccc(-c2ccc([C@@H]3[C@H]4CN(C(=O)C5CCCCC5)CC(=O)N4[C@H]3CO)cc2)c1 | -2 | nt | 2 | nt | nt
COc1ccccc1C#Cc1ccc([C@@H]2[C@@H](C#N)N(C(=O)C3CCC3)[C@H]2CO)cc1 | -12 | nt | 22* | nt | 21
FC(F)(F)c1nnc2c(Sc3ccccc3)nc3ccc(Cl)cc3n12 | 15 | 5 | nt | 307* | -30
O=C(CSc1nc(-c2ccco2)cc(C(F)(F)F)n1)N1CCSCC1 | -6 | -3 | nt | 2 | 86*
CO[C@@H]1CN(C)C(=O)c2cc(NC(=O)c3ccc4c(c3)OCO4)ccc2OC[C@@H](C)N(CCC(F)(F)F)C[C@@H]1C | -1 | nt | 36* | nt | 14
Cc1cccc(C(O)c2ncc(-c3ccccc3F)[nH]2)c1C (centres undefined) | nt | nt | 5 | 96* | 0
O=C(c1ccc(C(F)(F)F)cc1)C1CCCN(C(=O)Cn2cncn2)C1 (centres undefined) | 2 | -2 | -2 | 3 | nt
Cc1ccc(S(=O)(=O)Nc2ccc3c(c2)C(=O)N([C@@H](C)CO)C[C@@H](C)[C@@H](CN(C)Cc2ccncc2)OCCCC[C@@H](C)O3)cc1 | 2 | nt | ? | -9[16.7 µM] | nt
C[C@H]1CN([C@@H](C)CO)C(=O)c2cccc(NC(=O)C3CCCCC3)c2O[C@@H]1CN(C)S(=O)(=O)c1ccc(Cl)cc1 | 7 | nt | 0 | 9[16.7 µM] | 119*
CC(C)CC#Cc1ccc([C@@H]2[C@H]3CN(C(=O)Nc4ccccc4)CCCCN3[C@H]2CO)cc1 | -26 | nt | 33* | -25[16.7 µM] | nt
CC(=O)N1CCSc2ccc(S(=O)(=O)NCCc3ccc(Cl)cc3)cc21 | 8 | -13 | 17 | 94* | -23
Cc1noc(C)c1S(=O)(=O)N(C)C[C@@H]1OCCCC[C@H](C)Oc2ccc(NS(=O)(=O)c3ccccc3)cc2C(=O)N([C@H](C)CO)C[C@H]1C | 0 | nt | -14 | nt | nt
COc1ccc(C(N)=O)cc1N | -2 | 0 | nt | 0 | 130*
C[C@H](CO)N1C[C@H](C)[C@H](CN(C)S(=O)(=O)c2cn(C)cn2)OCCCC[C@H](C)Oc2ccc(NS(=O)(=O)c3ccc(Cl)cc3)cc2C1=O | 1 | nt | 16 | -8[16.7 µM] | nt
CCS(=O)(=O)NCC[C@H]1CC[C@H](NS(=O)(=O)c2ccccc2C)[C@@H](CO)O1 | 12 | nt | -4 | nt | -1
Cc1ccc(NC(=O)Cc2c(C(=O)O)n(C)c3ccccc23)cc1F | -1 | -7 | -2 | -6 | nt
Cc1ccc(S(=O)(=O)Nc2ccc3c(c2)CC(=O)N([C@H](C)CO)C[C@H](C)[C@H](CN(C)Cc2ccc(Oc4ccccc4)cc2)O3)cc1 | 1 | nt | 50* | 3[16.7 µM] | -16
SMILES | PGC1a acetyl inh | PvdQ acylase | DENV2 CPE rescue | miR-122 sensor | Statin myotox sup
C[C@H]1CN([C@@H](C)CO)C(=O)c2cc(NC(=O)C3CC3)ccc2O[C@@H]1CN(C)C(=O)Nc1ccccc1 | nt | nt | 19 | 5[16.7 µM] | -9
Cc1ccc(S(=O)(=O)N(C)C[C@@H]2OCCCC[C@H](C)Oc3ccc(NC(=O)c4ccccc4)cc3C(=O)N([C@H](C)CO)C[C@@H]2C)cc1 | 0 | nt | 6 | -13[16.7 µM] | nt
Cc1cccc(NS(=O)(=O)c2ccc3c(c2)OCCO3)c1 | -8 | 3 | nt | 119* | 0
CC(C)NC(=O)N(C)C[C@@H]1Oc2ncc(C#CC3(O)CCCC3)cc2C(=O)N([C@@H](C)CO)C[C@H]1C | 6 | nt | 3 | 2[16.7 µM] | 10
Cc1noc(C)c1NC(=O)N(C)C[C@H]1Oc2ccc(NC(=O)Nc3ccc(C(F)(F)F)cc3)cc2CC(=O)N([C@H](C)CO)C[C@@H]1C | -2 | nt | -5 | -2[16.7 µM] | 32
CO[C@@H]1CN(C)C(=O)c2ccc(NC(=O)c3ccc(Oc4ccccc4)cc3)cc2OC[C@H](C)NC[C@@H]1C | 1 | nt | ? | -37[16.7 µM] | -47
COc1cccc(-c2ccc([C@@H]3[C@@H](CO)N4CCCCN(C(=O)c5ccc(F)cc5)C[C@H]34)cc2)c1 | -16 | nt | 43* | 14[16.7 µM] | 20
Cc1cc(C(=O)Nc2cccc3c2O[C@H](CN(C)C)[C@H](C)CN([C@@H](C)CO)C3=O)n(C)n1 | 5 | nt | 28* | 15[16.7 µM] | 5
C[C@H](CO)N1C[C@H](C)[C@@H](CN(C)S(=O)(=O)c2ccc(-c3ccccc3)cc2)OCc2cnnn2CCCC1=O | -2 | nt | 5 | 1[16.7 µM] | 24
C[C@@H]1CN([C@H](C)CO)C(=O)c2cc(NC(=O)NC3CCCCC3)ccc2O[C@H]1CN(C)C | 16 | nt | 4 | -10[16.7 µM] | -22
Cc1ccc(S(=O)(=O)N2CC[C@@H]3[C@H](CO)Nc4ccc(Br)cc4[C@@H]32)cc1 | 2 | nt | ? | -8[16.7 µM] | -7
Cc1nn(C)c(C)c1NC(=O)c1ccnn1C | 2 | -8 | nt | 3 | -4
COCC(=O)N(C)C[C@@H]1Oc2cc(C#CC3CCCC3)ccc2S(=O)(=O)N([C@@H](C)CO)C[C@H]1C | 7 | nt | nt | 10[16.7 µM] | -17
CCCNC(=O)N1[C@H](CO)[C@@H](c2ccc(C3=CCCC3)cc2)[C@@H]1CN(C)C(C)=O | -10 | nt | -5 | -7[16.7 µM] | 11
C=C[C@@H](COC(=O)c1ccc([N+](=O)[O-])cc1)N(Cc1ccc(OC)cc1)S(=O)(=O)c1ccc(Br)cc1 | -8 | nt | 24* | nt | nt
CC(C)c1nc2sc3c(NCc4ccccc4)ncnc3c2c2c1COC(C)(C)C2 | 1 | -13 | nt | 1 | -8
C[C@@H]1CCCCO[C@H](CN(C)S(=O)(=O)c2cccs2)[C@@H](C)CN([C@@H](C)CO)C(=O)c2cc(NC(=O)c3ccccc3)ccc2O1 | -11 | nt | 23* | 59[16.7 µM] | nt
COc1ccc(-c2nc(NCCCN(C)C)c3ccccc3n2)cc1 | -10 | 11 | 30* | -5 | 1
COc1ccc(S(=O)(=O)N(C)C[C@H]2Oc3ccc(NC(=O)Nc4ccc(C(F)(F)F)cc4)cc3C(=O)N([C@@H](C)CO)C[C@@H]2C)cc1 | -4 | nt | nt | nt | nt
O=C(Nc1cc([N+](=O)[O-])ccc1O)c1ccc2c(c1)C(=O)N(Cc1ccco1)C2=O | nt | 2 | 26* | nt | nt
